# Several values for one entry are separate records, joined by “and”; a condition that tells them apart may be missing. Equal values may be shown once. Among all 290,000 compounds or so, about 3,000 (1%) were called active. Rule as the data show it: active = inhibition mostly above about 36% (no sharp cut-off); inactive = mostly below about 34%. For the sample, actives were picked, then their nearest neighbours and some compounds at random.
# Test: inhibition of NOD1-driven NF-kB reporter – cell-based, luminescence, uHTS, primary screen (AID 1578);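 also: HEK-293T reporter cells stimulated with the NOD1 agonist gamma-tri-DAP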
# Settings: NOD1-driven NF-kB luciferase reporter cells, at 4 µM, hits give high values
row,Structure (SMILES),inhibition
1,Cc1[nH]nc2c1C(c1ccsc1)C(C#N)=C(N)O2 (configuration not stated),-7.7% (inactive)
2,CCCCC1S/C(=N/N=C/c2ccc(OC)cc2)N(Cc2ccc(OC)cc2)C1=O (configuration not stated),75.2% (active)
3,O=C(c1ccc(Cl)c(S(=O)(=O)N2CCCCCC2)c1)N1CCCC1,0.4% (inactive)
4,Cc1cc(NS(=O)(=O)c2ccc(NC(=S)NC(=O)c3ccncc3)cc2)no1,-4.1% (inactive)
5,COc1cc2c3nnc(-c4ccc(F)cc4)c-3cn(Cc3ccc(F)cc3)c2cc1OC,108% (active)
6,CC(C)N1CCC(N2CCN(Cc3nc4ccccc4s3)CC2CCO)CC1 (configuration not stated),-1.8% (inactive)
7,Cc1ccc2[nH]c3c(N4CCN(Cc5ccc6c(c5)OCO6)CC4)ncnc3c2c1,73.7% (inactive)
8,COc1ccccc1-n1c(-c2ccccc2)c[n+]2c1CCc1ccccc1-2,52.9% (active) and 68.6% (active)
9,NNc1nc(C(F)(F)F)nc2ccccc12,-7.9% (inactive)
10,Cn1c(=O)c2c(nc(N3CCN(c4ccc([N+](=O)[O-])cc4)CC3)n2C)n(C)c1=O,0.8% (inactive)
11,Cc1cc(/C=C2\SC(=S)NC2=O)c(C)n1-c1cccc(O)c1,-11.9% (inactive)
12,COc1cc(OC)c(C(=O)/C=C/c2ccccc2)c(O)c1O,21.4% (inactive)
13,Cc1cccc(S(=O)(=O)Nc2ccc(-c3nc4ccc(C)cc4s3)cc2)c1,-35.8% (inactive)
14,CC1Cc2ccccc2N1c1ncnc2c1nnn2Cc1ccccc1 (configuration not stated),-0.2% (inactive)
15,O=C(NC(=O)N1CCCCC1)c1ccccc1,-30.9% (inactive)
16,CCN(CC)C(=O)c1ccc(-c2nnc(Nc3ccc(O)cc3)c3ccccc23)cc1,43% (inactive)
17,COc1ccc(NC(=O)CNC(=O)c2c(C)nn(C)c2Cl)cc1,-25.4% (inactive)
18,O=C(CNC(=O)c1cccc(OC(F)F)c1)OCc1cc(=O)n2cc(Br)ccc2n1,4.7% (inactive)
19,COc1ccc2cc(C#N)c(Cl)nc2c1,-29.7% (inactive)
20,CC(SCC(=O)O)c1nc2ccccc2[nH]1 (configuration not stated),10.8% (inactive)
21,Cc1c(CCC(=O)NCCC(=O)O)c(=O)oc2cc3occ(-c4ccccc4)c3cc12,-7.4% (inactive)
22,COc1ccc(-c2ncccc2OC(=O)C23CC4CC(CC(C4)C2)C3)cc1OC,-13.7% (inactive)
23,CN1C(=S)SC(/[N+]([O-])=C\c2ccc(Cl)cc2)C1(C)C (configuration not stated),84.4% (active)
24,COc1ccccc1P(=O)(Cc1ccccc1[N+](=O)[O-])c1ccccc1 (configuration not stated),-7.4% (inactive)
25,CCc1ccc(NC(=O)CSc2nnnn2-c2cccnc2)cc1,-28.4% (inactive)

row,Structure (SMILES),inhibition
1,O=C(/C=C/c1ccccc1)Nc1sc2c(c1C(=O)O)CCC2,-2.6% (inactive)
2,CC(=O)N1N=C(N)SC1c1cccc([N+](=O)[O-])c1 (configuration not stated),-38.8% (inactive)
3,Cc1ccc(/C=N/Nc2ccc3ccccc3n2)o1,25.7% (inactive)
4,CCOC(=O)c1c(N)sc2c(OCC)c(Br)ccc12,-11.3% (inactive)
5,COc1ccc(OCc2cccc(C(=O)Nn3cc([N+](=O)[O-])cn3)c2)cc1,50.9% (active)
6,CC1CCCCC1NC(=S)Nc1ccc(Cl)cc1Cl (configuration not stated),42.2% (active)
7,CCC/C(O)=C1\C(=O)CCCC1=NCCc1c(C)[nH]c2ccc(C)cc12,-7.7% (inactive)
8,OCCN1CCN(c2cc(C(F)(F)F)nc3ccccc23)CC1,-6.8% (inactive)
9,CCn1c2ccccc2c2cc(/C=N/NC(=O)c3ccc(O)cc3)ccc21,32.8% (inactive)
10,OCCNc1ncnc2ccc(Br)cc12,46.1% (inactive)
11,CCOc1ccc2nc(SCC(=O)NC(=O)C(C)C)sc2c1,-13.9% (inactive)
12,CCOC(=O)c1cnn(-c2nc(C)nc3sc4c(c23)CCC4)c1N,-33% (inactive)
13,Cc1cc(C)n(Cc2ccc(Cl)c(Cl)c2)c(=O)c1S(=O)(=O)c1ccccc1,5.3% (inactive)
14,CC(=O)c1c(C)n(-c2ccc(C)cc2)c2ccc(O)cc12,33.3% (inactive)
15,COc1ccc(C(=O)NCCOC(C)C)cc1OC1CCN(C(C)=O)CC1,-13.7% (inactive)
16,Cn1c(=O)c2c(nc3n2CC(COc2ccccc2)O3)n(C)c1=O (configuration not stated),-8.7% (inactive)
17,COc1ccc2c(c1)C(=O)C(=O)N2CC1COc2ccccc2O1 (configuration not stated),-10% (inactive)
18,Cc1ccc(C(=O)N/N=C\c2ccc([N+](=O)[O-])o2)cn1,13.2% (inactive)
19,O=C(NCc1ccccc1)c1cc[n+](CC(=O)c2cccs2)cc1,3.5% (inactive)
20,O=C(NCc1nc(-c2ccc(C(F)(F)F)cc2)no1)Nc1ccc(OC(F)(F)F)cc1,5.1% (inactive)
21,CCCCCCCn1c2c(c(=N)c3ccccc31)CCC2,77.4% (active)
22,CCCCS(=O)(=O)/C=C/[C@H]1[C@H](S(=O)(=O)CCCC)[C@H]2C=C[C@@H]1C2,-23.6% (inactive)
23,CCCC(c1nnnn1C(C)(C)C)N1CCN(c2ccccc2)CC1 (configuration not stated),-12.7% (inactive)
24,Cc1cnc(C(=O)Nc2ccc(C(=O)N(C)C3CCCCC3)cc2)cn1,-6.2% (inactive)
25,Cc1ccc(NS(=O)(=O)c2cc3c4c(cccc4c2)C(=O)NC3=O)cc1,18.1% (inactive)

row,Structure (SMILES),inhibition
1,Cc1nnc(NC(=O)CN2CCN(Cc3ccccc3Cl)CC2)s1,-8.9% (inactive)
2,O=C(Nc1cccc(-c2nnc(-c3ccccc3)o2)c1)C1CC1,2.9% (inactive)
3,Cc1ccc(N(NC(=O)C(O)(c2ccccc2)c2ccccc2)C(=O)CCl)cc1,87.3% (active)
4,COC(=O)[C@H](Cc1ccccc1)NC(=O)NCCc1ccc(OC)cc1,-0.3% (inactive)
5,Cc1ccc(SCC(=O)NC2CCCCCC2)cc1,-50.8% (inactive)
6,O=C(/C=C/c1ccccc1)Nc1ccc2c(c1)OCCO2,-2.7% (inactive)
7,CCCn1c(=N)n(CC(O)c2ccco2)c2ccccc21 (configuration not stated),1.5% (inactive)
8,COC(Cn1c(-c2cccc(S(=O)(=O)N(C)C)c2)n[nH]c1=S)OC,-34.1% (inactive)
9,CC(C)(C)n1nnnc1C(c1ccc(F)cc1)N(Cc1ccc(F)cc1)Cc1ccco1 (configuration not stated),-2.1% (inactive)
10,COC(=O)c1cnn(-c2ccc(Cl)cc2)c1/C=N/NC(N)=S,5.8% (inactive)
11,CN1c2ccc(C=O)c3c(C=O)ccc(c23)N(C)C1(C)C,72% (active)
12,c1ccc2oc(C3=NNC(=NC4CC4)SC3)cc2c1,86.6% (active)
13,C[C@@H](CN=[N+]=[N-])CN1CC[C@H](C(C)(C)C)CCC1=O,-15.8% (inactive)
14,O=C(COC(=O)/C=C/C(=O)N1CCN(c2ccccc2)CC1)NC(c1ccccc1)c1ccccc1,76.2% (active)
15,CCC(C)NC(=O)Cn1cc2c(n1)CCC(C)C2 (configuration not stated),7.9% (inactive)
16,Clc1ccc(-c2nnc(C3CC3)o2)cc1,-15.4% (inactive)
17,CCOC(=O)COc1ccc2c(C)cc(=O)oc2c1C(=O)c1ccccc1,5.9% (inactive)
18,N#C/C(=C\c1ccc(Sc2nc3ccccc3[nH]2)o1)c1ccccc1,65.2% (inactive)
19,O=C(c1cc2sccc2n1Cc1ccccc1)N1CCc2ccccc21,-5.9% (inactive)
20,CCN(C(=O)/C=C/c1ccc(OC)cc1)C1CCCCC1,-18.8% (inactive)
21,COc1ccc(CCNC(=O)C/C(C)=N/NC(=O)c2ccc(N)cc2)cc1OC,-10.1% (inactive)
22,CCCCN(C)Cc1cc(=O)oc2ccc3ccccc3c12,-5.4% (inactive)
23,CC[C@@]12C(=O)N(c3cccc(Br)c3)C(=O)N1[C@H](c1ccc(Cl)cc1)[C@@H]1C(=O)N(C3CCCCC3)C(=O)[C@@H]12,10.3% (inactive)
24,c1ccc(-c2csc3ncnc(NCC4COc5ccccc5O4)c23)cc1 (configuration not stated),75.2% (active)
25,Cc1cccc(C)c1OCc1cc(C(=O)N2CCC(c3ccncc3)CC2)no1,6.6% (inactive)

row,Structure (SMILES),inhibition
1,O=C(Nc1cccc(Cl)c1)Nc1nnc(CSCCOc2ccc(Cl)cc2)s1,67.8% (active)
2,O=[N+]([O-])C(=c1ccc2c(c1)N1C3=C(CCCC3)CC3CCCCC31N=2)[N+](=O)[O-] (configuration not stated),0.7% (inactive)
3,COc1ccccc1/C=C/C(C)=O,-47.2% (inactive)
4,O=C(O)c1cccc(Nc2nc3ccccc3nc2NS(=O)(=O)c2cccs2)c1,-74.2% (inactive)
5,CCN1CCN(Cc2ccc(C(=O)Nc3ccc(C)c(NCc4cnc(NC(=O)OC)cn4)c3)cc2C(F)(F)F)CC1,-2.2% (inactive)
6,C#CCOC(=O)CCCNc1ccc([N+](=O)[O-])cc1[N+](=O)[O-],-22.8% (inactive)
7,COc1ccc(C(=O)Nc2cc(-c3nn4c(C)nnc4s3)ccc2C)cc1,-18.2% (inactive)
8,O=C(CCl)c1ccc2c(c1)CCN2C(=O)C1CC1,76.4% (active)
9,COc1ccc2c(c1)c1nc3n(c(=O)c1n2CC(=O)Nc1ccccc1)CCS3,-17.5% (inactive)
10,C=CCn1c(C)cc(C2=NNC(=NCc3ccccc3)SC2)c1C,-61.6% (inactive)
11,COC(=O)c1ccc2nc(-c3ccc4c(c3)OCO4)cn2c1,68.3% (active)
12,CCC(C)NC(=O)CN(c1ccc(OC)cc1)S(=O)(=O)c1ccccc1 (configuration not stated),-38.9% (inactive)
13,O=C(/C=C/c1ccc(F)cc1)NC(=S)NC1CCCCC1,36.3% (active)
14,Cc1cc(C(=O)CSc2nnc(-c3ccco3)o2)c(C)n1Cc1ccco1,3.1% (inactive)
15,CCOC(=O)c1c(NC(=O)C(=O)N/N=C/c2ccc(O)c(OC)c2)sc2c1CCCCC2,81.2% (active)
16,Cc1ccccc1CC(=O)N1CC(C)OC(C)C1 (configuration not stated),-15.5% (inactive)
17,CN1C(=O)c2cccc(NC(=O)CCc3ccccc3)c2C1=O,-23% (inactive)
18,COC(=O)Cc1c(C)c2ccc(OC3CCCCC3=O)c(C)c2oc1=O (configuration not stated),-8.8% (inactive)
19,O=C(NCCCNC(=O)c1c(F)cccc1F)c1c(F)cccc1F,1.4% (inactive)
20,O=C(CCl)N(Cc1cccc([N+](=O)[O-])c1)c1cccc(Cl)c1,101% (active)
21,CCOc1ccc(NC(=S)NC(C)c2cccs2)cc1 (configuration not stated),-21.7% (inactive)
22,NC(=O)Nc1ccc(Cl)cc1,0.2% (inactive)

# Source: PubChem BioAssay AID1578 (Sanford-Burnham Center for Chemical Genomics, 2009)
